The target in the first test is T1, GST-Nv-NF-kB (Ser allele) (Nematostella vectensis, UniProt A7UNT2 2-411).
T1 sequence: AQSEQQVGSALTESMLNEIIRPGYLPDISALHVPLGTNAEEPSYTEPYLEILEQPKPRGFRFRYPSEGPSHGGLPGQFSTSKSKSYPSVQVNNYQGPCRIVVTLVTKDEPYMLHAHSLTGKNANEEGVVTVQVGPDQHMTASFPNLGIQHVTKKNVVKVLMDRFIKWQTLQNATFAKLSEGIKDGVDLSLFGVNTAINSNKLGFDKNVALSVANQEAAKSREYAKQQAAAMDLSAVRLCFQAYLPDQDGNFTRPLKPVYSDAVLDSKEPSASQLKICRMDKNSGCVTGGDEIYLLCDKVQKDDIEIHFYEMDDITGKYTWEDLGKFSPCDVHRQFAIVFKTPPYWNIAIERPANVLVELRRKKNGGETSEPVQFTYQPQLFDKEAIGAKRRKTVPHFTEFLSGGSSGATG
The test can be described thus: protein-binding microarray (PBM); PBM: ~300 nM protein, 6 mM HEPES pH 7.8, 80 mM KCl, 0.5 mM EDTA, 0.5 mM EGTA, 6% glycerol, 35 ng/ul poly-dIdC, 1% milk, 1 h, room temperature; Ap Aiptasia and Nv Nematostella (sea anemones) / Co Capsaspora / Aq Amphimedon (sponge) / Dm Drosophila / Hu human; RHD is the Rel homology domain; high values mean tight binding. As to conditions: dsDNA, one strand shown.
Chain of GST-Hu-p50 (P19838 7-356): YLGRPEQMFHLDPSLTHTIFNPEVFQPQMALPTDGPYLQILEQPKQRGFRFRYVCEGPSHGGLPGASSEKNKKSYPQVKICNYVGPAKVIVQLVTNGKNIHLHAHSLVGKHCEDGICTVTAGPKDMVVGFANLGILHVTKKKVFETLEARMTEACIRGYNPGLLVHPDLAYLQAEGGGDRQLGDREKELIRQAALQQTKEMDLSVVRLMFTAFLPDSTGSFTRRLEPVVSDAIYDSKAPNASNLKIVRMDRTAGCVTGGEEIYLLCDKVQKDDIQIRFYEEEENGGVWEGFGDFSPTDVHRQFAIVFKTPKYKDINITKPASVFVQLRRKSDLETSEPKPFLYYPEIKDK
“CCGATTAACATCACGGGATTTCCTGATGTTAATCGGGTCTTGATTCGCTTGACGCTGCTG” yielded a binding signal of 3.47 z-score.
As for “CCGATTAACATCAGGGGGTAGGATGATGTTAATCGGGTCTTGATTCGCTTGACGCTGCTG”, the binding signal is 3.54 z-score.
As to “CCGATTAACATCAGTAATTCCCATGATGTTAATCGGGTCTTGATTCGCTTGACGCTGCTG”, the binding signal came out at 3.61 z-score.
“CCGATTAACATCAGGGAAAACGATGATGTTAATCGGGTCTTGATTCGCTTGACGCTGCTG” came in with a binding signal of 6.01 z-score.
“CCGATTAACATCAGTAACTCCCTTGATGTTAATCGGGTCTTGATTCGCTTGACGCTGCTG” returned a binding signal of 2.17 z-score.
Turning to “CCGATTAACATCAGGACTTCCCATGATGTTAATCGGGTCTTGATTCGCTTGACGCTGCTG”, the binding signal was determined as 1.03 z-score.
For the sequence “CCGATTAACATCACCCGCTTTATTGATGTTAATCGGGTCTTGATTCGCTTGACGCTGCTG”, the binding signal was 1.21 z-score.
For the sequence “CCGATTAACATCAACCACCCCCTTGATGTTAATCGGGTCTTGATTCGCTTGACGCTGCTG”, the binding signal was 3.4 z-score.
On the same count and under the same terms, as for “CCGATTAACATCAATATACCCCCTGATGTTAATCGGGTCTTGATTCGCTTGACGCTGCTG”, the figure is 5.46 z-score.
Same read-out and setting: next, “CCGATTAACATCAGAATATTCCCTGATGTTAATCGGGTCTTGATTCGCTTGACGCTGCTG”: 5.76 z-score.
Sequence “CCGATTAACATCAAGTCCCCCAATGATGTTAATCGGGTCTTGATTCGCTTGACGCTGCTG” registered a binding signal of 3.54 z-score.
“CCGATTAACATCAACTGGGAAAATGATGTTAATCGGGTCTTGATTCGCTTGACGCTGCTG” displayed a binding signal of 4.25 z-score.
For “CCGATTAACATCACCTTCCCCCCTGATGTTAATCGGGTCTTGATTCGCTTGACGCTGCTG”, the binding signal came to 5.23 z-score.
The sequence “CCGATTAACATCAGGGCGTCCCCTGATGTTAATCGGGTCTTGATTCGCTTGACGCTGCTG” returned a binding signal of 4.47 z-score.
“CCGATTAACATCAGGGGCGCCCCTGATGTTAATCGGGTCTTGATTCGCTTGACGCTGCTG” displayed a binding signal of 4.55 z-score.
The same measure, in the same setting: as for “CCGATTAACATCAGGGGGTGTTATGATGTTAATCGGGTCTTGATTCGCTTGACGCTGCTG”, the figure is 4.85 z-score; as for “CCGATTAACATCAGGGAATATTATGATGTTAATCGGGTCTTGATTCGCTTGACGCTGCTG”, 5.41 z-score.
On the same count and under the same terms, next, “CCGATTAACATCAGGAGATTCCCTGATGTTAATCGGGTCTTGATTCGCTTGACGCTGCTG”: 4.04 z-score; “CCGATTAACATCACCAAAATCCCTGATGTTAATCGGGTCTTGATTCGCTTGACGCTGCTG”: 2.71 z-score.
“CCGATTAACATCACATTTTCCCATGATGTTAATCGGGTCTTGATTCGCTTGACGCTGCTG” had a binding signal of 5.22 z-score.
As to “CCGATTAACATCAAGGGGGTCCCTGATGTTAATCGGGTCTTGATTCGCTTGACGCTGCTG”, the binding signal worked out at 3.02 z-score.
For the sequence “CCGATTAACATCAACTCGGGAAATGATGTTAATCGGGTCTTGATTCGCTTGACGCTGCTG”, the binding signal was determined as 2.66 z-score.

Another test addresses GST-Hu-p50 (Homo sapiens, UniProt P19838 7-356). Described as above. The settings on record: dsDNA, one strand shown.
Regarding “CCGATTAACATCACGGGATTTCCTGATGTTAATCGGGTCTTGATTCGCTTGACGCTGCTG”, the binding signal amounted to 3.82 z-score.
As to “CCGATTAACATCAGGGGGTAGGATGATGTTAATCGGGTCTTGATTCGCTTGACGCTGCTG”, the binding signal stood at 2.97 z-score.
“CCGATTAACATCAATAATTTTCCTGATGTTAATCGGGTCTTGATTCGCTTGACGCTGCTG”: the binding signal was found to be 1.12 z-score.
For the sequence “CCGATTAACATCAGTAATTCCCATGATGTTAATCGGGTCTTGATTCGCTTGACGCTGCTG”, the binding signal worked out at 3 z-score.
In turn, “CCGATTAACATCAGGGAAAACGATGATGTTAATCGGGTCTTGATTCGCTTGACGCTGCTG” showed a binding signal of 2.13 z-score.
For the sequence “CCGATTAACATCAGGGGCCGTAATGATGTTAATCGGGTCTTGATTCGCTTGACGCTGCTG”, the binding signal amounted to 1.41 z-score.
“CCGATTAACATCACTCTTTCCCCTGATGTTAATCGGGTCTTGATTCGCTTGACGCTGCTG” registered a binding signal of 4.08 z-score.
“CCGATTAACATCAGGGGAACCTATGATGTTAATCGGGTCTTGATTCGCTTGACGCTGCTG” came in with a binding signal of 4.74 z-score.
Take “CCGATTAACATCAGTAACTCCCTTGATGTTAATCGGGTCTTGATTCGCTTGACGCTGCTG”: the binding signal stood at 2.5 z-score.
Sequence “CCGATTAACATCAATCAGCGGGGTGATGTTAATCGGGTCTTGATTCGCTTGACGCTGCTG” registered a binding signal of 1.52 z-score.
For the sequence “CCGATTAACATCAGGACTTCCCATGATGTTAATCGGGTCTTGATTCGCTTGACGCTGCTG”, the binding signal is 1.76 z-score.
Sequence “CCGATTAACATCACCCGCTTTATTGATGTTAATCGGGTCTTGATTCGCTTGACGCTGCTG” returned a binding signal of 1.46 z-score.
Turning to “CCGATTAACATCAACGGGTCCCTTGATGTTAATCGGGTCTTGATTCGCTTGACGCTGCTG”, the binding signal came out at 1.31 z-score.
“CCGATTAACATCAACCACCCCCTTGATGTTAATCGGGTCTTGATTCGCTTGACGCTGCTG” had a binding signal of 4.03 z-score.
“CCGATTAACATCAATATACCCCCTGATGTTAATCGGGTCTTGATTCGCTTGACGCTGCTG” registered a binding signal of 4.42 z-score.
Sequence “CCGATTAACATCAGAATATTCCCTGATGTTAATCGGGTCTTGATTCGCTTGACGCTGCTG” yielded a binding signal of 3.75 z-score.
As to “CCGATTAACATCATGGGGTGTGCTGATGTTAATCGGGTCTTGATTCGCTTGACGCTGCTG”, the binding signal was 1.49 z-score.
The sequence “CCGATTAACATCAGGGGATAATATGATGTTAATCGGGTCTTGATTCGCTTGACGCTGCTG” had a binding signal of 4.49 z-score.
On the same count and under the same terms, next, “CCGATTAACATCACGGAAATTTATGATGTTAATCGGGTCTTGATTCGCTTGACGCTGCTG”: 1.44 z-score.
Take “CCGATTAACATCAAGTCCCCCAATGATGTTAATCGGGTCTTGATTCGCTTGACGCTGCTG”: the binding signal was 4.25 z-score.
In turn, “CCGATTAACATCAGATTATCCCCTGATGTTAATCGGGTCTTGATTCGCTTGACGCTGCTG” returned a binding signal of 4.03 z-score.
On the same count and under the same terms, next, “CCGATTAACATCAACTGGGAAAATGATGTTAATCGGGTCTTGATTCGCTTGACGCTGCTG”: 2 z-score; “CCGATTAACATCACCTTCCCCCCTGATGTTAATCGGGTCTTGATTCGCTTGACGCTGCTG”: 4.59 z-score; “CCGATTAACATCACCGAACTAACTGATGTTAATCGGGTCTTGATTCGCTTGACGCTGCTG”: 1.23 z-score.
“CCGATTAACATCAGGGCGTCCCCTGATGTTAATCGGGTCTTGATTCGCTTGACGCTGCTG” displayed a binding signal of 4.86 z-score.
For “CCGATTAACATCAGGGGCGCCCCTGATGTTAATCGGGTCTTGATTCGCTTGACGCTGCTG”, the binding signal worked out at 4.9 z-score.
The same measure, in the same setting: as for “CCGATTAACATCAGGAAATACCATGATGTTAATCGGGTCTTGATTCGCTTGACGCTGCTG”, the figure is 1.08 z-score; as for “CCGATTAACATCAGGGGGTGTTATGATGTTAATCGGGTCTTGATTCGCTTGACGCTGCTG”, 5.17 z-score; as for “CCGATTAACATCACAAAAAATTTTGATGTTAATCGGGTCTTGATTCGCTTGACGCTGCTG”, 1.65 z-score.
Sequence “CCGATTAACATCAGGGAATATTATGATGTTAATCGGGTCTTGATTCGCTTGACGCTGCTG” registered a binding signal of 3.86 z-score.
In turn, “CCGATTAACATCAGGAGATTCCCTGATGTTAATCGGGTCTTGATTCGCTTGACGCTGCTG” came in with a binding signal of 4.59 z-score.
As for “CCGATTAACATCACCAAAATCCCTGATGTTAATCGGGTCTTGATTCGCTTGACGCTGCTG”, the binding signal was determined as 2.9 z-score.
Same read-out and setting: as for “CCGATTAACATCAAGGTATTTCCTGATGTTAATCGGGTCTTGATTCGCTTGACGCTGCTG”, the figure is 1.29 z-score; as for “CCGATTAACATCACATTTTCCCATGATGTTAATCGGGTCTTGATTCGCTTGACGCTGCTG”, 3.45 z-score.
Same read-out and setting: as for “CCGATTAACATCACCGTTTAGGTTGATGTTAATCGGGTCTTGATTCGCTTGACGCTGCTG”, the figure is 1.22 z-score; as for “CCGATTAACATCAATAAATTTCCTGATGTTAATCGGGTCTTGATTCGCTTGACGCTGCTG”, 1.15 z-score.
For the sequence “CCGATTAACATCAAGGGGGTCCCTGATGTTAATCGGGTCTTGATTCGCTTGACGCTGCTG”, the binding signal was 3.68 z-score.
In turn, “CCGATTAACATCAACTCGGGAAATGATGTTAATCGGGTCTTGATTCGCTTGACGCTGCTG” returned a binding signal of 1.46 z-score.
Same read-out and setting: next, “CCGATTAACATCACCATTATAGGTGATGTTAATCGGGTCTTGATTCGCTTGACGCTGCTG”: 1.68 z-score.

These data come from PMC5700166.
